ASM inhibitor – blocks human secretory acid sphingomyelinase. P17405. placental ASM, HMU-PC fluorogenic substrate, 60 min. Potency, µM (series often up to 57.5 µM), for inactives: top-dose activity change, negative = inhibition, usual class: inhibitors. 340,000 tested, 0.006% active
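Fluorogenic HMU-PC substrate (9 uM final) is turned over by placental ASM in 60 min at 37 C after a 10 min compound preincubation. Reaction ended by alkaline stop (pH 10), with fluorescence read at 386/447 nm.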
TDP1 inh – inhibitors of human tyrosyl-DNA phosphodiesterase TDP1; Potency, µM (titrated, usually from 130 µM), inactives show top-dose activity change, negative = inhibition, most hits filed as inhibitors; Q9NUW8; 350,000 tested, 0.28% active; AID 485290; recombinant TDP1, AlphaScreen DNA substrate cleavage; note: % is set by controls: 0 for no effect and ±100 for the full control effect; nearly all actives have a fitted effect of over 40% in size
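Enzyme-compound mixtures sat 15 min at room temperature, followed by a 5 min reaction with 15 nM final substrate and 10 min with AlphaScreen beads. Recombinant human Tdp1 was used at 1 nM final.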
Pin1 inh – human Pin1 inhibition. Q13526. Pin1 FP peptide displacement, HiFluor488, 10 min. Potency, µM (doses to about 115 µM), for inactives: top-dose activity, negative = inhibition, usual class: inhibitors. 390,000 tested, 0.009% active. AID 504891; active = well fitted inhibition curve with a large enough effect in the polarisation, with a control signal flat, not every such curve was filed as active; inconclusive = small, poorly fitted or top-dose-only effect, or effect the other way, or a change in a side signal; inactive = no such curve, though single readings can be large or run the other way; the % refers to the polarisation; note: % is set by controls: 0 for no effect and ±100 for the full control effect
Target sequence (Q13526 whole entry, looked up): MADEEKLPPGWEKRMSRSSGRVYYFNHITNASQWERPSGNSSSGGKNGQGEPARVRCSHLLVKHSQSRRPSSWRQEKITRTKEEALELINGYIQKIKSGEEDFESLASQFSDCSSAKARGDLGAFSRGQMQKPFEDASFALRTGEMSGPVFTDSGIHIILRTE
PLK1 PBD block – inhibitors of human PLK1 polo-box domain binding. AID 720504. P53350. 360,000 tested, 2.8% active. Potency, µM, without a hit: max response, negative = inhibition, most hits filed as inhibitors. Plk1 PBD binding of FITC phosphopeptide, fluorescence polarization; note: series mostly up to about 57 µM; % is set by controls: 0 for no effect and ±100 for the full control effect; nearly all actives have a fitted effect of over 65% in size
Tb PFK inh – inhibitors of T. brucei phosphofructokinase | O15648 | T. brucei PFK, ADP-Glo luminescence | Potency, µM (top dose mostly 57.5 µM), for the others: at the top dose activity, negative = inhibition, actives largely listed as inhibitors | 330,000 tested, 0.17% active | AID 485367;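 note: 0% = uninhibited 1x PFK enzyme wells and -100% = no-enzyme wells; nearly all actives have a fitted effect of over 60% in size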
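In TEA buffer at pH 8.0 with 5 mM MgCl2, enzyme (1.25 nM) converted F6P (0.5 mM) and ATP (0.1 mM) for 45 min at room temperature. ADP product was read by luciferase luminescence.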
VDR inhibitor – inhibitors of human vitamin D receptor; P11473; VDR-SRC2-3 peptide fluorescence polarization, 2 h; Potency, µM, for the others: max response, negative = inhibition, most hits filed as inhibitors; 400,000 tested, 0.93% active; note: % is set by controls: 0 for no effect and ±100 for the full control effect
Target sequence (P11473 whole entry, looked up): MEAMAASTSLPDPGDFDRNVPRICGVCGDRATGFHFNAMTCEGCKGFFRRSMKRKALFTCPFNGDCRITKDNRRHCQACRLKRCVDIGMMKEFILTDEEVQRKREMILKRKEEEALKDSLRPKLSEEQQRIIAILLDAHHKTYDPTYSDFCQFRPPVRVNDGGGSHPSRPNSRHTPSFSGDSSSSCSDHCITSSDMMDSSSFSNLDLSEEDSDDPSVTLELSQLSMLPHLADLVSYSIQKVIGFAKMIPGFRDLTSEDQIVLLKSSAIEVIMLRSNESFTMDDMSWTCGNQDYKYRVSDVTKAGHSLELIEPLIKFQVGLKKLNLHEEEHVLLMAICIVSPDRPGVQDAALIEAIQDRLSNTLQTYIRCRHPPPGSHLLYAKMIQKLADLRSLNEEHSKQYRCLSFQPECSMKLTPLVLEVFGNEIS
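Compounds are added to VDR with labelled SRC2-3 coactivator peptide and held 2 h at room temperature. Inhibition of the VDR–peptide interaction is then read as a change in fluorescence polarization.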
The depositor's hits bear a star; [ ] = dose if it differs, or a comment. Sampled rows, rich in hits. Any-hit rate of the full collection: about 3.1%. Unless noted, calls come from the whole dose curve; as a rule, active = well fitted curve in the direction sought with a large enough effect; inconclusive = small, poorly fitted or top-dose-only effect, or another doubt; inactive = no such curve, though single readings can be large; an effect the other way counts as inactive or inconclusive. Potency is the fitted concentration of half-maximal effect.

CCN(CC)c1ccc(CNc2nc3ccccc3n2C(C)C)cc1 was read as ASM inhibitor 4.7%, Pin1 inh 2.8%, PLK1 PBD block 18.9µM*, Tb PFK inh -2.1% and VDR inhibitor -22.1%.
`C#C[C@]1(OC(C)=O)CC[C@H]2[C@@H]3CCC4=CC(=O)CC[C@@H]4[C@H]3CC[C@@]21C` gave TDP1 inh 11.2% and VDR inhibitor inconclusive.
Screening CCCCCCCCCCCCOCCOCCOCCOCCOCCOCCOCCOCCOCCO returned TDP1 inh 8.2% and VDR inhibitor -8.9%.
For Cc1ccc(NC(=S)N/C(=N/S(=O)(=O)c2ccccc2)c2ccccc2)cc1 the results were ASM inhibitor 1.7%, TDP1 inh 1.0%, Pin1 inh -2.5%, PLK1 PBD block 23.8µM*, Tb PFK inh 0.7% and VDR inhibitor -5.4%.
`O=C(CN1C(=O)CC(c2ccco2)Sc2ccccc21)Nc1ccc(Br)cc1` (stereo not drawn) gave TDP1 inh -2.9%, Pin1 inh 7.5% and VDR inhibitor -3.0%.
`O=c1oc(-c2ccc(C(F)(F)F)cc2)nn1Cc1cc(Cl)ccc1O` gave TDP1 inh 8.2% and VDR inhibitor -5.0%.
Screening Cn1c(=O)c2c(ncn2CC(=O)N/N=C/c2c[nH]c3ccccc23)n(C)c1=O returned TDP1 inh 79.4µM* and Tb PFK inh 3.7%.
For CC(C)C(C(=O)NCC1CCCO1)N(Cc1ccco1)C(=O)CNS(=O)(=O)c1ccccc1 (stereo not drawn) the results were ASM inhibitor 0.7%, TDP1 inh 2.9%, Pin1 inh -0.1%, PLK1 PBD block -4.3%, Tb PFK inh -2.0% and VDR inhibitor -3.5%.
`COc1ccc(S(=O)(=O)Nc2c(F)cccc2F)cc1` gave ASM inhibitor -1.6%, TDP1 inh 8.4%, Pin1 inh 0.1%, PLK1 PBD block 29.9µM*, Tb PFK inh -1.1% and VDR inhibitor inconclusive.
Screening Cc1ccc(NC(=O)CCS(=O)(=O)c2ccc3c(c2)NC(=O)C(C)S3)cc1Cl (stereo not drawn) returned ASM inhibitor -10.5%, TDP1 inh 3.3%, Pin1 inh 1.5%, PLK1 PBD block -4.8%, Tb PFK inh -5.0% and VDR inhibitor -5.0%.
For CCCCCCCCOC(=O)c1c(CSC(=N)N)n(C)c2cc(Br)c(OC(C)=O)cc12 the results were ASM inhibitor 31.6µM*, TDP1 inh 6.0%, Pin1 inh 6.6%, PLK1 PBD block -0.2%, Tb PFK inh 1.4% and VDR inhibitor -5.8%.
For COc1ccccc1-c1ccc2ncnc(N(C)Cc3ccco3)c2c1 the results were VDR inhibitor 44.7µM*.
CCc1ccccc1OCCOc1ccc(C)cc1OC was read as ASM inhibitor 0.8%, TDP1 inh -14.4%, Pin1 inh -2.0%, PLK1 PBD block 2.99µM*, Tb PFK inh 2.6% and VDR inhibitor -19.3%.
Screening CCN(CC)C(=O)Cn1c(=O)n(Cc2ccc(C(=O)NCCc3ccc(OC)c(OC)c3)cc2)c(=O)c2ccccc21 returned TDP1 inh 2.7%, Pin1 inh -6.5% and VDR inhibitor 0.5%.
CCOC(=O)C1(C)NC(c2ccccc2F)C2C(=O)N(c3cccc(C(C)=O)c3)C(=O)C21 (stereo not drawn) was read as ASM inhibitor -3.2%, TDP1 inh 2.1%, Pin1 inh 1.1%, PLK1 PBD block 3.77µM*, Tb PFK inh -0.9% and VDR inhibitor 25.1µM*.
Cc1ccc(NS(=O)(=O)c2cc3c(cc2N2CCC2)NC(=O)CC3)cc1C was read as TDP1 inh 0.9% and Pin1 inh -3.1%.
Screening Cc1c(C(=O)N2CCC(C)CC2)c(S(=O)(=O)Nc2cccc(C(F)(F)F)c2)c(C)n1C returned TDP1 inh 6.2%, Pin1 inh -3.2% and VDR inhibitor 6.4%.
`O=C(CCn1cnc2onc(-c3ccc(F)cc3)c2c1=O)N1CCN(c2cccc(Cl)c2)CC1` gave TDP1 inh 3.2%, Pin1 inh 11.8% and VDR inhibitor 3.1%.
For O=C(CCCn1c(=O)c2cccn2c2ccccc21)Nc1cc(C(F)(F)F)ccc1Cl the results were TDP1 inh 2.6%, Pin1 inh 1.5% and VDR inhibitor -2.9%.
For Cc1nc2ccccc2c(=O)n1/N=C/c1ccc(O)c(O)c1O the results were ASM inhibitor -4.9%, Pin1 inh inconclusive, PLK1 PBD block 10.6µM*, Tb PFK inh -12.5% and VDR inhibitor -5.0%.
For O=C(CSC1=Nc2ccccc2N=C(c2ccc(F)cc2)C1)NCc1ccc(Cl)cc1 the results were TDP1 inh 5.3%, Pin1 inh 5.5% and VDR inhibitor 8.1%.
`Cn1c(N)c(C(=O)COC(=O)CSc2cccc3cccc(Cl)c23)c(=O)n(C)c1=O` gave ASM inhibitor -15.4%, TDP1 inh -8.4%, Pin1 inh 33.4%, PLK1 PBD block 26.7µM*, Tb PFK inh -2.1% and VDR inhibitor 5.2%.
Screening CCOC(=O)c1ccc(N2C(=O)c3n[nH]c(-c4ccco4)c3C2c2cccc(O)c2)cc1 (stereo not drawn) returned TDP1 inh 9.3%, Pin1 inh 34.7% and VDR inhibitor -13.7%.
CCOC(=O)CNC(=O)CSc1nc(-c2ccc(C)cc2)ns1 was read as ASM inhibitor 0.4%, TDP1 inh -5.8%, Pin1 inh -11.3%, PLK1 PBD block -25.6%, Tb PFK inh 1.1% and VDR inhibitor inconclusive.
Screening Cc1ccc(C)c2c1NC(C(=O)O)C1CC=CC21 (stereo not drawn) returned TDP1 inh inconclusive and VDR inhibitor -21.8%.
Screening Cn1c(/C(C#N)=C(\O)c2ccc([N+](=O)[O-])cc2)nc2ccccc21 returned ASM inhibitor -0.2%, TDP1 inh -2.7%, Pin1 inh -0.5%, PLK1 PBD block 23.8µM*, Tb PFK inh 0.9% and VDR inhibitor inconclusive.
Screening O=C(CCl)c1cc2c3c(c1)CC(=O)N3CCC2 returned ASM inhibitor 1.5%, TDP1 inh 5.6%, Pin1 inh -1.2%, PLK1 PBD block 1.19µM*, Tb PFK inh -15.8% and VDR inhibitor inconclusive.
Cc1cccc(NC(=O)C(=O)NCC(c2cccnc2)N2CCc3ccccc3C2)c1C (stereo not drawn) was read as TDP1 inh -1.3%, Pin1 inh -0.1% and VDR inhibitor -1.5%.
